The subject of assay [1] is Wnt5a (protein binding on small-molecule microarray). The assay is described as follows: Wnt5a binders on small-molecule microarray, primary screen, biophysical, 635/667 nm fluorescence (AID 1142).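 Further: fluorescence read at 667 nm with signal to noise per printed feature.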 Particulars: 635 nm fluorescence, higher = more signal.
Assay [2] can be described thus: cell viability in Huh7 cells, primary screen, cytotoxicity control for HCV replication inhibitor project, CellTiter-Glo luminescence, basal, 48 h (AID 1143).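 Further: Huh7 hepatoma cells carrying a hepatitis C replication reporter with no stimulus; test concentration not given here.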 Particulars: Huh7 HCV replicon, higher = more signal, called active from +8 up or from −8 down.
The nature of assay [3]: P. aeruginosa biofilm formation inhibitors, primary screen, PAO1 strain, BacTiter-Glo luminescence, LB-PBS (AID 1144). The note with it: 12 h, higher = more signal.
The nature of assay [4]: CREB reporter modulators without forskolin, primary screen, cell-based, PC12, CRE-LacZ reporter, unstimulated (AID 1145). Particulars: no forskolin, luminescence, 4.5 h, higher = more signal, called active from +8 up or from −8 down.
Assay [5] is described as follows: CREB reporter modulators under forskolin, primary screen, cell-based, PC12, CRE-LacZ reporter, forskolin-stimulated (AID 1146).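 Further: PC12 cells with 6xCRE LacZ reporter stimulated by forskolin 10 µM; beta-galactosidase reporter signal reflecting CREB driven transcription.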 The note with it: luminescence, 4.5 h, higher = more signal, called active from +8 up or from −8 down.
Assay [6] has as its target Streptavidin (Streptomyces avidinii) (UniProt P22629). Nature of the assay: streptavidin binders on small-molecule microarray, primary screen, artefact control for SMM compound annotation, biophysical, 635/667 nm fluorescence (AID 1147).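 Further: signal reflects streptavidin binding to arrayed compounds as a control protein.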 The note with it: streptavidin binding, higher = more signal.
Assay [7] in a line: small-molecule binders of probe aInhba, primary screen, biochemical, small-molecule microarray, 635/667 nm fluorescence (AID 1148).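 Further: score merges 667nm spot fluorescence with signal-to-noise for antibody binding to printed compounds.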 Particulars: higher = more signal.
In assay [8] the target is Torsin-1A (Homo sapiens) (UniProt O14656). The assay is described as follows: torsin A binders from cell lysate, primary screen, small-molecule microarray, wild-type, 635/667 nm (AID 1149). The note with it: COS7 hTOR1A-WT lysate, 635 nm fluorescence, higher = more signal.
Assay [9] shares this target. The assay is described as follows: small-molecule binders of mutant TOR1A in lysate, primary screen, cell lysate, small-molecule microarray, COS7 lysate, 635/667 nm fluorescence (AID 1150).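 Further: score pools 667 nm emission and signal to noise measuring lysate protein binding.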 Particulars: COS7 hTOR1A mutant lysate, 635 nm fluorescence, higher = more signal.
Assay [10] relates to Sonic hedgehog protein (Shh). The assay is described as follows: small-molecule binders of Shh protein, primary screen, biochemical, small-molecule microarray, 635/667 nm fluorescence (AID 1151).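 Further: Shh protein binding to compounds spotted on small-molecule microarray slides; score combines spot fluorescence intensity with signal-to-noise across triplicate slides.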 The note with it: small-molecule microarray binding, 635 nm fluorescence; higher = more signal.

Calls of active or inactive are those of the source. Unless noted, how the calls were made is not given here.

Here are results for 14 compounds from PubChem BioAssay.

Sequence of Torsin-1A (Homo sapiens) (O14656 whole entry, looked up): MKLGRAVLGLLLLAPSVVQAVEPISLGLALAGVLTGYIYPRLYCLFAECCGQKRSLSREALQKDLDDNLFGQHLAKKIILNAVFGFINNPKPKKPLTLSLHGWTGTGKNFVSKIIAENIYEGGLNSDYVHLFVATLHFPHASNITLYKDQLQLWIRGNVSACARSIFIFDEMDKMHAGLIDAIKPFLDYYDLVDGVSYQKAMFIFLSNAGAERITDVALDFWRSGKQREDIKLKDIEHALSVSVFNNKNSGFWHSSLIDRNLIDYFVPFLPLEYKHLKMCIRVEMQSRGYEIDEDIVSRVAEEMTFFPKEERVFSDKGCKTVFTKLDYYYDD
Sequence of Streptavidin (Streptomyces avidinii) (P22629 whole entry, looked up): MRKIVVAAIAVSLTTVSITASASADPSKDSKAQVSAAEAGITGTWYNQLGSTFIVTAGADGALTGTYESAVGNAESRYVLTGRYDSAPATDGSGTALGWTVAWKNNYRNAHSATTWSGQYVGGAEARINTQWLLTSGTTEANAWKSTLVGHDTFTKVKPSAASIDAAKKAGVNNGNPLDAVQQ

On to `COCCOC(=O)N1C(=O)[C@@]2(c3ccccc31)[C@H](C(=O)N1CCN(c3ncccn3)CC1)[C@H]1C(=O)O[C@H](c3ccccc3)[C@H](c3ccccc3)N1[C@@H]2c1ccccc1OCCO`, for which the composite z-score in assay [1] is 0.404; in assay [6], 0.631; in assay [7] it was -0.0323; in [8] it was 0.545; in assay [9] it was 0.0291; in assay [10] it was 1.53. Also, the z-score is -4.29 (inactive) in assay [2], -1.51 (inactive) in assay [3], -2.11 (inactive) in assay [4] and -0.885 (inactive) in assay [5].

Turning to `O=C1[C@H]2C=C(I)[C@H](C[C@@H]2OCCCCCCO)[C@@]12CO2`, the composite z-score in assay [1] is -0.302; in assay [6], -0.324; in assay [7] it was 0.255; in assay [8] it was 0.349; in assay [9], 0.541; in assay [10], 1.07. Besides, the z-score in [2] was 0.567 (inactive); in [3] it was -0.04 (inactive); in assay [4], 1.21 (inactive); in assay [5], 1.77 (inactive).

Regarding `C=CCNC(=O)[C@H]1[C@@H]2C(=O)O[C@@H](c3ccccc3)[C@@H](c3ccccc3)N2[C@@H](c2ccc(OCCO)cc2)[C@]12C(=O)Nc1ccccc12`, the composite z-score was -0.159 in [1]; 0.917 in [6]; -0.244 in assay [7]; 0.0646 in assay [8]; 0.841 in assay [9]; -0.0035 in assay [10]. Besides, the z-score in assay [2] was -1.62 (inactive); in [3], -0.9 (inactive); in [4], 0.389 (inactive); in assay [5], 1.1 (inactive).

Turning to `O=C1C2C=CC(C(O)c3cccs3)N(Nc3ccc([N+](=O)[O-])cc3)C2C(=O)N1c1ccccc1` (stereo not given), the composite z-score was 0.0001 in [1]; 0.46 in [6]; -0.0791 in assay [7]; -0.236 in assay [8]; 0.303 in [9]; -0.441 in [10]. The z-score was 0.0886 (inactive) in assay [2], 0.461 (inactive) in assay [3], -0.685 (inactive) in assay [4] and -0.275 (inactive) in assay [5].

Consider `C=CCC(OC(C)=O)[C@@H]1[C@@H](N(Cc2ccc(-c3cccc(C(F)(F)F)c3)o2)C(=O)Cc2ccc(F)cc2)c2cc(OCCCO)ccc2N1C(=O)Cc1ccc2ccccc2c1` (stereo not given in full), for which the composite z-score in assay [1] is -0.268; in assay [6], -0.426; in [7], -0.114; in assay [8], -0.761; in assay [9], -0.673; in assay [10], 0.404. Further, the z-score is -0.229 (inactive) in [2], -1.1 (inactive) in assay [3], -0.374 (inactive) in [4] and 0.767 (inactive) in [5].

In the case of `O=C1NC(=O)C2C1C=CC(C(O)c1ccc(B(O)O)cc1)N2Nc1ccc(Cl)cc1Cl` (stereo not given), the composite z-score in assay [1] is -0.0744; in [6], 1.09; in [7], 0.0074; in assay [8], -1.22; in [9] it was -0.147; in assay [10], -0.589. The z-score in assay [2] was -0.245 (inactive); in assay [3], -0.661 (inactive); in assay [4] it was -0.515 (inactive); in assay [5] it was 0.763 (inactive).

As to `CCCC=C(CCC)[C@@H](NC(=O)c1ccc(C(F)(F)F)cc1)c1ccc(C(F)(F)F)cc1`, the composite z-score in assay [1] was 0.63; in [6], 0.48; in assay [7], 0.207; in assay [8] it was 0.342; in assay [9] it was 0.587; in assay [10] it was -0.605. Also, the z-score is -2.78 (inactive) in assay [2], 0.429 (inactive) in assay [3], 0.779 (inactive) in assay [4] and 0.34 (inactive) in [5].

`COc1ccc(NN2C(C(O)c3ccc(I)cc3)C=CC3C(=O)N(C4CCCCC4)C(=O)C32)cc1` (stereo not given): the composite z-score in [1] was determined as 0.404; in [6] it was 1.34; in [7], 0.253; in assay [8] it was 0.237; in assay [9] it was 0.51; in assay [10], 1.3. The z-score was -1.7 (inactive) in assay [2], -2.03 (inactive) in assay [3], 0.435 (inactive) in assay [4] and -0.469 (inactive) in [5].

With `CC(C)[Si](C#CCCc1ccccc1)(O[C@H](c1ccccc1)c1cn(Cc2ccccc2)nn1)C(C)C`, the composite z-score was 0.21 in assay [1]; 1.61 in assay [6]; -0.179 in assay [7]; 0.5 in [8]; 0.484 in assay [9]; 0.814 in assay [10]. The z-score in assay [2] was -1.12 (inactive); in assay [3], -0.778 (inactive); in assay [4], -0.0989 (inactive); in assay [5], -0.105 (inactive).

As for `O=C(NCCN1CCOCC1)[C@@H]1c2ccccc2C(=O)N(Cc2ccc(OC(F)(F)F)cc2)[C@H]1c1ccc(CO)cc1`, the composite z-score in assay [1] is 0.0235; in [6], -0.119; in assay [7] it was -0.0762; in [8], -0.282; in assay [9] it was 0.459; in assay [10] it was -0.0784. Further, the z-score is -0.281 (inactive) in [2], -0.0358 (inactive) in assay [3], 0.558 (inactive) in [4] and 0.338 (inactive) in [5].

`O=C1C[C@@](C(=O)NC2CC2)(c2ccc([N+](=O)[O-])cc2)[C@@H](c2ccc(CO)cc2)N1C1CCCCC1`: the composite z-score in assay [1] is 0.755; in assay [6] it was -0.124; in assay [7], -0.212; in assay [8] it was -0.204; in assay [9], 0.466; in assay [10], 2.18. The z-score in assay [2] was -5.6 (inactive); in assay [3] it was -2.4 (inactive); in assay [4] it was 0.118 (inactive); in assay [5] it was -0.0595 (inactive).

For `N#Cc1ccc(C(O)C2C=CC3C(=O)NC(=O)C3N2Nc2ccc(Cl)cc2Cl)cc1` (stereo not given), the composite z-score is -0.0844 in [1]; 0.865 in assay [6]; 0.104 in assay [7]; -0.404 in assay [8]; 0.0924 in assay [9]; -0.855 in assay [10]. The z-score is 0.199 (inactive) in [2], -0.376 (inactive) in [3], 0.629 (inactive) in [4] and -0.728 (inactive) in [5].

Regarding `C[N+](C)(C)CCCCNC(=O)[C@H]1C[C@H]2C(=O)N[C@@H](Cc3ccccc3)C(=O)N2[C@H]1c1cccc(OCCO)c1`, the composite z-score in assay [1] is 0.278; in assay [6] it was 0.313; in assay [7], 0.152; in assay [8] it was 0.971; in [9], 0.342; in [10], 2.23. Besides, the z-score is -0.15 (inactive) in [2], -0.495 (inactive) in [3], -0.13 (inactive) in assay [4] and -0.384 (inactive) in assay [5].

On to `CC(C)=CCCC(C)=CC(O)C1C=CC2C(=O)NC(=O)C2N1Nc1ccc(Cl)cc1Cl` (stereo not given), for which the composite z-score in assay [1] is 0.623; in assay [6], 1.26; in assay [7] it was -0.0035; in assay [8], -0.0743; in assay [9], 0.622; in [10] it was 0.737. Besides, the z-score in assay [2] was -1.64 (inactive); in assay [3], -0.815 (inactive); in assay [4], 0.822 (inactive); in assay [5] it was 0.501 (inactive).
